aSyn UTR inh: MLPCN primary screen, SNCA 5' untranslated region; alpha-synuclein 5'UTR reporter, inhibitor activity; inhibition, % (tested at 7.5 µM); hit rate 0.82% among 300,000; AID 1813; in the data active = inhibition above about 60%;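 note: H4 neuroglioblastoma cells stably carrying SNCA 5'UTR luciferase fusion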
Ba/F3 V617F tox: loss of viability in JAK2V617F-driven Ba/F3 cells. inhibition, % at 5.6 µM. Ba/F3 EpoR-JAK2V617F viability, ATP luminescence. AID 1446. hit rate 1.1% among 220,000;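 active = inhibition above the campaign mean plus 3 SD over all tested compounds, cut at about 24% in these data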;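 note: cytokine-independent growth of Ba/F3 cells driven by EpoR plus mutant JAK2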
BaF3 parental: reduces parental Ba/F3 cell viability, JAK2V617F counter-screen; CellTiter-Glo ATP luminescence; inhibition, % at 5.6 µM; hit rate 1.1% among 220,000;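 active = inhibition above a per-campaign cutoff, the mean inhibition of all tested compounds plus 3 SD, cut at about 27% in these data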
APP transl inh: APP translation inhibition; SH-SY5Y APP 5'UTR-luciferase reporter, luminescence; inhibition, % at 2 µM; hit rate 0.82% among 190,000;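 active = inhibition above a set limit, derived from the sample mean plus 3 SD, cut at about 45% in these data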
IEC-6 tox: kills IEC-6 intestinal cells in KLF5 counter-screen; IEC-6 cytotoxicity, luminescence viability; inhibition, % at 5 µM; hit rate 0.78% among 290,000; in the data active = inhibition above about 22%
KLF5 inh: inhibitors of KLF5 expression. DLD-1 KLF5 promoter-luciferase reporter, luminescence. inhibition, % at 5 µM. hit rate 0.23% among 290,000. AID 1700;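 active = inhibition above a per-plate limit of that plate's mean compound inhibition plus 3 SD, cut at about 60% in these data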;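 note: higher means less KLF5 promoter-driven luciferase light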
Large screens that a line does not name were inactive. Sampled rows, rich in hits. Any-hit rate of the full collection: about 2.2%.

CCOC(=O)c1ccc2nc(Nc3nc4ccc(F)cc4s3)sc2c1	none
CCCCOc1ccc(C(=O)NNC(=S)NC(=O)CC)cc1	aSyn UTR inh 85.4, APP transl inh 56.0
Cn1c(=O)c(Cc2ccccc2)c(O)c2ccccc21	none
COc1cc(N)c(Cl)cc1C(=O)OCC(=O)Nc1cccnc1Cl	none (no result: Ba/F3 V617F tox, BaF3 parental, APP transl inh, IEC-6 tox, KLF5 inh)
CCCC[C@@H](CN[C@H](C)CNC)NCC1CCC(C(C)(C)C)CC1 (stereo not given in full)	none (no result: Ba/F3 V617F tox, BaF3 parental, APP transl inh)
O=C1CS/C(=N\c2ccccn2)N1C1CCCCC1	BaF3 parental 95.6
CN(C(=O)c1cccc(C(F)(F)F)c1)C1CCCc2ccccc21 (stereo not given)	none (no result: Ba/F3 V617F tox, BaF3 parental, APP transl inh)
Cc1cc(C(=O)NN)c2cc(Br)ccc2n1	APP transl inh 75.0
Cc1ccc(C(=O)Nc2ccc3c(c2)OCCO3)cc1	aSyn UTR inh 89.0 (no result: Ba/F3 V617F tox, BaF3 parental, APP transl inh)
O=S(=O)(c1ccc(Br)cc1)c1nc(-c2ccccc2)oc1NCCN1CCOCC1	none (no result: Ba/F3 V617F tox, BaF3 parental, APP transl inh)
O=C(NC1CCCCC1)C(c1ccc(F)cc1)N(C(=O)c1csnn1)C1CC1 (stereo not given)	none (no result: Ba/F3 V617F tox, BaF3 parental, APP transl inh)
CCOc1ccc(C(=O)Nc2nnc(SCC(=O)NCC3CCCO3)s2)cc1 (stereo not given)	aSyn UTR inh 76 (no result: Ba/F3 V617F tox, BaF3 parental, APP transl inh)
CC(C)CN1CCN(C2CCN(C(C)C)CC2)C(CCO)C1 (stereo not given)	none (no result: aSyn UTR inh)
COc1cccc(-c2nc(-c3ccccn3)no2)c1	aSyn UTR inh 104
Cc1ccccc1CC1(CO)CCCN(Cc2c(C)nn(C)c2Cl)C1 (stereo not given)	BaF3 parental 79.8
Cc1ccc(OCCSc2ncnc3nc[nH]c23)cc1	none
c1ccc(-c2noc(-c3ccc4c(c3)OCO4)n2)nc1	aSyn UTR inh 91, Ba/F3 V617F tox 26, BaF3 parental 28
CCOC(=O)c1c(O)c(O)c(C(=O)OCC)n1-c1ccccc1	none (no result: APP transl inh)
O=C(CN1C(=O)c2ccccc2S1(=O)=O)c1cccc(Br)c1	aSyn UTR inh 84 (no result: Ba/F3 V617F tox, BaF3 parental, APP transl inh)
COC(=O)c1ccc2nc(Nc3nc4c(F)cc(F)cc4s3)sc2c1	KLF5 inh 91.8
Cc1ccc(C)c(S(=O)(=O)N2CCN(C(=O)c3ccncc3)CC2)c1	none (no result: Ba/F3 V617F tox, BaF3 parental, APP transl inh, IEC-6 tox, KLF5 inh)
CC(=O)Nc1nc2ccccc2n1CCOc1ccccc1Cl	aSyn UTR inh 73
COc1ccc(C(=O)NC(=S)NNC(=O)c2ccc3ccccc3n2)cc1	aSyn UTR inh 73 (no result: APP transl inh)
CCc1ccc(S(=O)(=O)/N=C2/C=C(Sc3ncn[nH]3)C(=O)c3ccccc32)cc1	Ba/F3 V617F tox 70.6, BaF3 parental 33.6, APP transl inh 75.4 (no result: aSyn UTR inh)
FC(F)Oc1ccc(-c2c[n+]3c(n2-c2ccccc2)CCCCC3)cc1	Ba/F3 V617F tox 64.1, BaF3 parental 60.4 (no result: APP transl inh)
CN1CCN(CCCN(Cc2ccco2)C(=S)Nc2ccc(Cl)cc2)CC1	Ba/F3 V617F tox 40, BaF3 parental 29
CCCNC(=S)N1CCC(C(=O)c2ccc(Cl)cc2)CC1	none (no result: Ba/F3 V617F tox, BaF3 parental, APP transl inh)
CCCNC(=S)N1CCC(C(=O)c2ccc(OC)cc2)CC1	APP transl inh 60.1
Cc1nn(Cc2ccc(C(=O)Nc3nccs3)cc2)c(C)c1Cl	Ba/F3 V617F tox 38.9, BaF3 parental 42.8
CC(NC(=O)c1cc(COc2ccc3ncccc3c2)on1)c1ccc(F)cc1 (stereo not given)	Ba/F3 V617F tox 30.8, BaF3 parental 36.4 (no result: APP transl inh)
N#C/C(=C/c1ccc(N2CCCCCC2)o1)c1ccc(F)cc1	none
COc1ccc(C(=O)c2c(-c3ccsc3)oc3ccc(-c4ccc(OC)cc4)cc23)cc1	none (no result: Ba/F3 V617F tox, BaF3 parental, APP transl inh, IEC-6 tox, KLF5 inh)
C/C=C(\C)C(=O)Nc1cccc(C2=NOC3(C2)C[C@H](C(N)=O)N(C(=O)C(c2ccccc2)c2ccccc2)C3)c1 (stereo not given in full)	none (no result: Ba/F3 V617F tox, BaF3 parental, APP transl inh, IEC-6 tox, KLF5 inh)
Cc1ccc(C(=O)COc2nc(C)nc3ccccc23)cc1	none
COc1cc(O)c2c(=O)cc(-c3ccccc3)oc2c1	none
O=[N+]([O-])c1cc(Cl)cc(/C=N\Nc2ccccn2)c1O	aSyn UTR inh 89.9
Cc1nn(C)c(C)c1CN(C)C(=O)CCCC(=O)O	BaF3 parental 93
CCc1cc(CNC(=O)c2ccc(OC3CCN(CCc4ccccc4)CC3)cc2)on1	none (no result: Ba/F3 V617F tox, BaF3 parental, APP transl inh)
O=C(CCn1c(=O)c2cccn2c2ccccc21)Nc1ccc(F)cc1	none (no result: Ba/F3 V617F tox, BaF3 parental, APP transl inh)
O=C(O)C1CCN(S(=O)(=O)c2cccc3cccnc23)CC1	none (no result: Ba/F3 V617F tox, BaF3 parental, APP transl inh)
COc1cc(OC)cc(C(=O)NC(=S)NNC(=O)c2cnccn2)c1	aSyn UTR inh 73
CN(C)CCCN(C(=O)/C=C/c1cccs1)c1nc2ccc(F)cc2s1	none
CC[N+](C)(C)CCN(Cc1ccc(Cl)cc1)c1ccccn1	Ba/F3 V617F tox 27.3, BaF3 parental 38.6
Cc1cc(NC(=O)c2ccc3c(c2)OCO3)no1	none
Cc1ccc(CC(CC(=O)O)C(=O)NCc2ccccc2)cc1 (stereo not given)	none (no result: APP transl inh)
CCN(CC)c1ccc(/C=N/n2c(-c3ccccc3Br)n[nH]c2=S)cc1	aSyn UTR inh 77.5 (no result: APP transl inh)
CC(C)CC(=O)NC(=S)NNC(=O)c1ccc(NC(=O)C2CCCCC2)cc1	aSyn UTR inh 74.7
N#CC(Sc1ccccn1)c1ccc(Cl)cc1 (stereo not given)	Ba/F3 V617F tox 26.0, BaF3 parental 52.8
COc1cccc2c1C(=O)c1c(O)c3c(c(O)c1C2=O)C[C@](O)(C(C)=O)C[C@H]3O[C@@H]1C[C@@H](N)[C@@H](O)[C@@H](C)O1	aSyn UTR inh 111 (no result: Ba/F3 V617F tox, BaF3 parental, APP transl inh, IEC-6 tox, KLF5 inh)
COc1ccc(CCn2c(C3CCCCC3)nc3c(c(=O)c4ccccc4n3C)c2=O)cc1	aSyn UTR inh 75.0 (no result: APP transl inh)
O=C(COC(=O)COc1ccc(Cl)cc1Cl)Nc1cccnc1Cl	none
Oc1c(N=NC(=S)Nc2ccccc2F)c2ccccc2n1Cc1ccccc1	aSyn UTR inh 71.7
COc1ccc(NS(=O)(=O)c2ccc3c(c2)N(C(C)=O)CC(C)S3)c(OC)c1 (stereo not given)	none (no result: Ba/F3 V617F tox, BaF3 parental, APP transl inh)
O=C(COC(=O)C1CC(=O)N(Cc2ccccc2)C1)Nc1ccc2c(c1)OCO2 (stereo not given)	APP transl inh 52.6
COc1ccc(-n2c(-c3ccc(Cl)cc3)c[n+]3c2CCCCC3)cc1	Ba/F3 V617F tox 72.2, BaF3 parental 65.5 (no result: APP transl inh)
COc1cccc(CC(Cc2nc3ccccc3[nH]2)c2nc3ccccc3[nH]2)c1 (stereo not given)	none
O=C(CCC(=O)OCc1ccc(C(=O)Oc2ccccc2)cc1)Nc1cccc2ccccc12	none

Assay outcomes as filed in PubChem.
